Tests used:
Assay in all cases: PBM binding z-score (relative to random genomic background probes); higher = stronger binding; sequences stand for … in GC…GCGATTGACAGCGTAGAATGAAGG
[1] = tested on: RARb homodimer (NR concentration 270 nM)
Method in brief: (§1)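 Random background probes are the reference for binding z-scores. These scores derive from regression-normalized fluorescence on custom Agilent 4×180K protein-binding microarrays incubated 1 h with ligand-free nuclear receptor dimers. Binding was detected with antibodies against each partner (one per run).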

[2] = tested on: RARg:RXRa (NR concentration 270 nM, RXRa partner concentration 90 nM)
Method in brief: as §1

[3] = tested on: RARg homodimer (NR concentration 270 nM)
Method in brief: as §1

[4] = tested on: RXRa DBDmut IVT, anti-RXR (DBD mutation: RXRa K156A/R161A, NR concentration 90 nM)
Method in brief: as §1

[5] = tested on: RXRa homodimer (NR concentration 180 nM)
Method in brief: as §1

[6] = tested on: THRa:RXRa (NR concentration 90 nM, RXRa partner concentration 90 nM)
Method in brief: as §1

[7] = tested on: THRa homodimer (NR concentration 90 nM)
Method in brief: as §1

[8] = tested on: VDR homodimer (NR concentration 270 nM)
Method in brief: as §1

Sequence | PBM binding z-score [1] | PBM binding z-score [2] | PBM binding z-score [3] | PBM binding z-score [4] | PBM binding z-score [5] | PBM binding z-score [6] | PBM binding z-score [7] | PBM binding z-score [8]
CGTCCAAGGTCAAAGGTCAGAGAAGAGATGACGG | 5.36 | 8.94 | 8.33 | 3.99 | 10.6 | 4.84 | 2.39 | 3.54
CCTACTGGGCCATTCAGAGGTGATTGATCATATG | 0.207 | 0.611 | 0.223 | -0.252 | 0.178 | 0.505 | -0.356 | -0.44
ATCTCTAGGTAAAGTACAGTGAAAGATCGATAGA | 0.302 | 0.498 | 0.733 | 0.55 | 0.366 | 0.609 | 0.162 | 0.488
AGAATGAGGTTACAAAAGATCAGGGAAACGCTTG | 0.449 | 1.86 | 1.58 | 1.16 | 2.44 | 2.6 | -0.0281 | 0.342
CCTTACGGGTCACTCCAGGTTACAGCATCGGAGT | 3.31 | 4.27 | 4.33 | 1.46 | 4.26 | 5.28 | 0.933 | 1.56
TCTATTAGTTGAACGGCAACCGACGAGTCCGTTT | -0.12 | 0.0941 | -0.2 | 1.53 | 0.254 | -0.127 | 0.107 | 0.971
CGAACTAGGTCGGAACAGGACAGTGAAGGATGAT | 0.127 | 0.399 | 0.643 | -0.112 | 0.169 | 1.89 | -0.442 | -0.102

— the supplement of paper PMC6555819
